The record followed here is PubChem BioAssay (NCI).

Molecules are shown by their SMILES. Where “and” joins values, the source holds several entries; their conditions need not be identical. Equal values may be shown once. Compounds without any hit were thinned out: in the full panel of roughly 79,000, 15% have a hit. Where a structure was tested more than once in an assay, its records may differ in their call. Calls of active or inactive are those of the source. Rule as the data show it: active = growth inhibition above about 70%; inactive = the rest.

A short description of the first assay: NCI Yeast Anticancer Drug Screen. Data for the mec2-1 strain (AID 157). The note with it: S. cerevisiae mec2-1 strain, at 50.0 µM, stronger effect = higher value. In short, it runs like this: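 Vehicle-treated cultures served as reference for growth inhibition of compound-exposed mec2-1 yeast.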
Turning to `COc1ccc2[nH]c3c(C)c4ccncc4c(C)c3c2c1`, the growth inhibition was 93.7% (active) and 99.5% (active).
The same measure, in the same setting: to `CC(=O)OC1OC(CI)C(OC(C)=O)C(OC(C)=O)C1OC(C)=O` (stereo unspecified) belongs 17% (inactive) and 12.6% (inactive); to `Cc1cc(NS(=O)(=O)c2ccc(N=Nc3cc(N=Nc4ccc(S(=O)(=O)Nc5cc(C)nc(C)n5)cc4)c4c(NC(=O)C(Cl)Cl)cccc4c3OC(=O)C(Cl)Cl)cc2)nc(C)n1` (tested in a mixture with another compound), -17.1% (inactive) and 81.5% (active).
On to `Oc1cc2c(cc1C(c1ccc3c(c1)OCO3)N1CCN(C(c3ccc4c(c3)OCO4)c3cc4c(cc3O)OCO4)CC1)OCO2` (stereo unspecified), for which the growth inhibition is 92.8% (active).
As for `O=[N+]([O-])c1ccc(N/N=C/CC(O)(C(F)(F)F)C(F)(F)F)c([N+](=O)[O-])c1`, the growth inhibition was 91.5% (active).
Same read-out and setting: to `CCCc1cc(=O)oc2c3c(c4c(c12)OC(C)(C)CC4)O[C@@H](C)[C@H](C)[C@H]3O` belongs -18.8% (inactive) and 90% (active); to `O=Cc1cc(Br)ccc1O`, 92.5% (active) and 98% (active); to `Cc1n(-c2ccccc2)c2c([n+]1Cc1ccc([N+](=O)[O-])cc1)C(=O)c1ccccc1C2=O`, 89% (active).
On the same count and under the same terms, to `Nc1ncnc2c1ncn2CCCl` belongs -1.35% (inactive); to `CN(C)CCCN=c1c2ccccc2n(O)c2cccc([N+](=O)[O-])c12`, 26.8% (inactive).
The same measure, in the same setting: to `CCOc1ccc2ccccc2c1C(Cc1ccc(Cl)cc1)NCCO` (stereo unspecified) belongs 93.5% (active).
With `COc1ccc(Oc2ccccc2N)cc1`, the growth inhibition is 59.3% (inactive).
The same measure, in the same setting: the result for `O=C1C(Cl)=C(Cl)C(Cl)(Cl)C(Cl)=C1Cl` reads 99.2% (active) and 52.9% (inactive).
Take `CCCCCCCCCCCC(=O)CN1CCOCC1`: the growth inhibition is 99.8% (active).
Take `CCC(C)(C)c1cc(O)c(C(C)(C)CC)cc1O`: the growth inhibition is -22.4% (inactive) and 93.3% (active).
On the same count and under the same terms, the result for `CC[C@](O)(CC(=O)O[C@H]1C(=O)O[C@@H]2C[C@H]3C(C)=CC(=O)[C@@H](O)[C@]3(C)[C@H]3[C@@]4(O)OC[C@]32[C@@H]1[C@@H](C)[C@H]4O)C(C)C` reads 91.7% (active); that for `Nc1ccccc1Oc1ccc(Cl)cc1Cl`, 92.7% (active); that for `O=C1Nc2ccccc2C1(O)C/C(=N/O)c1ccc2ccccc2c1` (stereo unspecified), 13.9% (inactive).
On the same count and under the same terms, the result for `NNC(=O)c1ccc(NC(=O)CSc2nc3ccccc3s2)cc1` reads 79% (active); that for `C[C@H]1CC[C@H]([C@@H](C)[C@H]2[C@@H](O)C[C@H]3[C@@H]4CC[C@H]5C[C@@H](O)CC[C@]5(C)[C@H]4CC[C@]23C)NC1`, 91.8% (active) and 85.7% (active); that for `CC(C)(c1ccc(O)cc1)c1ccc(O)cc1`, 58.6% (inactive) and 81.8% (active).
Still for that read-out and setting: to `O=C1/C(=C/c2ccc(Cl)cc2)CNC/C1=C\c1ccc(Cl)cc1` belongs 81.8% (active) and 89.5% (active); to `CCN(CC)c1ccc(/C=C/c2ccnc3ccccc23)cc1`, 99% (active) and 97.8% (active).
As for `Oc1ccc(/C=N/NC(=S)NN2CCOCC2)nc1`, the growth inhibition is 90.1% (active).
As to `COc1ccc(-c2c(C#N)c(-c3ccc(C)cc3)n(NS(=O)(=O)c3ccccc3)c(=O)c2C#N)cc1`, the growth inhibition is 49.8% (inactive).
Still for that read-out and setting: the result for `c1ccc(-c2[nH]c3ccccc3c2-c2ccccn2)cc1` reads 99.3% (active); that for `Nc1cc2c(cc1Cl)[nH]c(=O)c1cc(Cl)ccc12`, 3.6% (inactive).
On the same count and under the same terms, the result for `C1=C(c2ccccc2)N(CCc2ccccc2)C(c2ccccc2)=CN1Cc1ccccc1` reads 98.5% (active).
Still for that read-out and setting: to `COC(=O)c1nnn(-c2ccc(S(N)(=O)=O)cc2)c1N` belongs 19.6% (inactive).
For the molecule `O=C1C(CN2CCOCC2)CCCC1CN1CCOCC1` (stereo unspecified), the growth inhibition is 35% (inactive) and 33.8% (inactive).
Consider `c1ccc(-c2nc3ccccc3[nH]2)cc1`, for which the growth inhibition was -5.55% (inactive) and 5.3% (inactive).
Still for that read-out and setting: the result for `O=Cc1cc([N+](=O)[O-])cc(CCl)c1O` reads 13.2% (inactive); that for `COC(=O)[C@]1(C)CCC[C@]2(C)c3ccc(C(C)C)cc3CC[C@@H]12`, 3.05% (inactive) and 99.1% (active); that for `CCOC(=O)c1ccc(NCc2ccc3ccccc3n2)cc1`, 51.5% (inactive).
`CCCCCCCCCCCCCCCC(=O)NCC[N+](C)(C)C`: the growth inhibition is 99.7% (active).
The same measure, in the same setting: to `OC(c1nc2ccccc2[nH]1)C(O)C(O)C(O)c1nc2ccccc2[nH]1` (stereo unspecified) belongs -15.1% (inactive) and 2.95% (inactive); to `O=[N+]([O-])c1ccc(N/N=C(/C=N/Nc2ccc([N+](=O)[O-])cc2)C(O)C(O)C(O)CO)cc1` (stereo unspecified), 97.8% (active) and 97.7% (active); to `c1ccc2c(c1)CNc1ccccc1-2`, 42.7% (inactive).

A short description of another assay: NCI Yeast Anticancer Drug Screen. Data for the sgs1 mgt1 strain (AID 161).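 Also: 0% = growth of cultures given vehicle only.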 The note with it: S. cerevisiae sgs1 mgt1 strain, at 5.0 µM (retest, dose inferred, filed as 0.5), stronger effect = higher value. The method in brief: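 Read-out: growth inhibition vs vehicle controls. Cells: mutant yeast strain deficient in DNA damage repair.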
Turning to `COc1ccc2[nH]c3c(C)c4ccncc4c(C)c3c2c1`, the growth inhibition was 39% (inactive).
Still for that read-out and setting: to `Cc1cc(NS(=O)(=O)c2ccc(N=Nc3cc(N=Nc4ccc(S(=O)(=O)Nc5cc(C)nc(C)n5)cc4)c4c(NC(=O)C(Cl)Cl)cccc4c3OC(=O)C(Cl)Cl)cc2)nc(C)n1` (tested in a mixture with another compound) belongs 8% (inactive); to `Oc1cc2c(cc1C(c1ccc3c(c1)OCO3)N1CCN(C(c3ccc4c(c3)OCO4)c3cc4c(cc3O)OCO4)CC1)OCO2` (stereo unspecified), 8% (inactive).
Still for that read-out and setting: to `O=[N+]([O-])c1ccc(N/N=C/CC(O)(C(F)(F)F)C(F)(F)F)c([N+](=O)[O-])c1` belongs -1% (inactive); to `CCCc1cc(=O)oc2c3c(c4c(c12)OC(C)(C)CC4)O[C@@H](C)[C@H](C)[C@H]3O`, -1% (inactive).
The same measure, in the same setting: the result for `O=Cc1cc(Br)ccc1O` reads 10% (inactive) and 4% (inactive); that for `Cc1n(-c2ccccc2)c2c([n+]1Cc1ccc([N+](=O)[O-])cc1)C(=O)c1ccccc1C2=O`, -10% (inactive).
For the molecule `Nc1ncnc2c1ncn2CCCl`, the growth inhibition is 2% (inactive).
On the same count and under the same terms, to `CN(C)CCCN=c1c2ccccc2n(O)c2cccc([N+](=O)[O-])c12` belongs 2% (inactive); to `CCOc1ccc2ccccc2c1C(Cc1ccc(Cl)cc1)NCCO` (stereo unspecified), -21% (inactive).
In the case of `COc1ccc(Oc2ccccc2N)cc1`, the growth inhibition is -2% (inactive).
The same measure, in the same setting: the result for `O=C1C(Cl)=C(Cl)C(Cl)(Cl)C(Cl)=C1Cl` reads 18% (inactive) and 69% (inactive).
Same read-out and setting: to `CCC(C)(C)c1cc(O)c(C(C)(C)CC)cc1O` belongs -3% (inactive); to `CC[C@](O)(CC(=O)O[C@H]1C(=O)O[C@@H]2C[C@H]3C(C)=CC(=O)[C@@H](O)[C@]3(C)[C@H]3[C@@]4(O)OC[C@]32[C@@H]1[C@@H](C)[C@H]4O)C(C)C`, 57% (inactive); to `Nc1ccccc1Oc1ccc(Cl)cc1Cl`, -21% (inactive).
The same measure, in the same setting: the result for `O=C1Nc2ccccc2C1(O)C/C(=N/O)c1ccc2ccccc2c1` (stereo unspecified) reads 71% (active).
Consider `NNC(=O)c1ccc(NC(=O)CSc2nc3ccccc3s2)cc1`, for which the growth inhibition was 9% (inactive).
The same measure, in the same setting: the result for `C[C@H]1CC[C@H]([C@@H](C)[C@H]2[C@@H](O)C[C@H]3[C@@H]4CC[C@H]5C[C@@H](O)CC[C@]5(C)[C@H]4CC[C@]23C)NC1` reads 23% (inactive) and 4% (inactive); that for `CC(C)(c1ccc(O)cc1)c1ccc(O)cc1`, -3% (inactive) and 4% (inactive); that for `O=C1/C(=C/c2ccc(Cl)cc2)CNC/C1=C\c1ccc(Cl)cc1`, 88% (active) and 58% (inactive).
Still for that read-out and setting: the result for `CCN(CC)c1ccc(/C=C/c2ccnc3ccccc23)cc1` reads 4% (inactive) and -3% (inactive); that for `Oc1ccc(/C=N/NC(=S)NN2CCOCC2)nc1`, 42% (inactive); that for `COc1ccc(-c2c(C#N)c(-c3ccc(C)cc3)n(NS(=O)(=O)c3ccccc3)c(=O)c2C#N)cc1`, 41% (inactive).
On to `c1ccc(-c2[nH]c3ccccc3c2-c2ccccn2)cc1`, for which the growth inhibition is 4% (inactive).
Still for that read-out and setting: the result for `Nc1cc2c(cc1Cl)[nH]c(=O)c1cc(Cl)ccc12` reads 26% (inactive); that for `C1=C(c2ccccc2)N(CCc2ccccc2)C(c2ccccc2)=CN1Cc1ccccc1`, 7% (inactive).
On the same count and under the same terms, the result for `COC(=O)c1nnn(-c2ccc(S(N)(=O)=O)cc2)c1N` reads -9% (inactive); that for `O=C1C(CN2CCOCC2)CCCC1CN1CCOCC1` (stereo unspecified), 2% (inactive); that for `O=Cc1cc([N+](=O)[O-])cc(CCl)c1O`, -59% (inactive).
On the same count and under the same terms, the result for `CCOC(=O)c1ccc(NCc2ccc3ccccc3n2)cc1` reads -28% (inactive); that for `OC(c1nc2ccccc2[nH]1)C(O)C(O)C(O)c1nc2ccccc2[nH]1` (stereo unspecified), -20% (inactive).
With `O=[N+]([O-])c1ccc(N/N=C(/C=N/Nc2ccc([N+](=O)[O-])cc2)C(O)C(O)C(O)CO)cc1` (stereo unspecified), the growth inhibition is 44% (inactive) and 79% (active).
The same measure, in the same setting: to `c1ccc2c(c1)CNc1ccccc1-2` belongs 0% (inactive).
